# Experimental data from PubChem BioAssay (NCATS).
# Values joined by “and” are separate entries in the source; they are usually repeats but may differ in a detail not shown here. Equal values may be shown once. Records with an inconclusive call do not appear. Entries that show only a call come without a potency. More than one record can exist for a structure, and the calls need not agree. Active and inactive are the calls of the source. Calls follow the shape of the dose curve; as a rule, active = well fitted curve in the direction sought with a large enough effect; inconclusive = small, poorly fitted or top-dose-only effect, or another doubt; inactive = no such curve, though single readings can be large; an effect the other way counts as inactive or inconclusive.
# Test system: not listed separately
# Assay: HepG2 viability counterscreen (readout 2: ATP content) against the NCATS DSHEA and TCM libraries (AID 1794840);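 also: HepG2 cells exposed to substances for about 24 h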
# Settings: ATP content luminescence; series mostly up to 27.3 µM
# From the text: Assay Development and Screening Technology Laboratory (ADST)
# National Center for Advancing Translational Sciences (NCATS), Rockville, MD
# National Institute of Health (NIH), Bethesda, Maryland
# Dietary Supplements and Natural Products have minor oversight of their safety and efficacy. We assembled a collection of Dietary Supplements and Natural Products (DSNP) as well as Traditional Chinese Medicinal (TCM) Plant extracts, which were screened against an in vitro panel of assays, including a liver cytochrome p450 enzyme panel, CAR/PXR signaling pathways, and P-gp transporter assays, to assess their activity. This pipeline facilitated the interrogation of Natural Product-Drug Interaction (NaPDI) through prominent metabolizing pathways. In addition, we compared the activity profiles of the DSNP/TCM substances with those of an approved drug collection. Many of the approved drugs have well-annotated mechanisms of action (MOA) while the MOAs for most of the DSNP and TCM samples remain unknown. Based on the premise that compounds with similar activity profiles tend to share similar targets or MOA, we clustered the library activity profiles to identify overlap with the NCATS Pharmaceutical Collection to predict the MOAs of the DSNP/TCM substances. Overall, we highlight four significant bioactivity profiles (measured by p-values) as examples of this prediction. In addition, to assess broad cytotoxicity, we employed screening against a HepG2 cell line.
# To this end, we profiled both collections for potential CAR and/or PXR activity, employing a previously published 1536-well qHTS assay. […]
# 7; Read 1; Fluorescence; EnVision plate reader excitation 380 nm, emission 510 nm. […]
# 11; Read 2; Luminescence; ViewLux plate reader. […]
# 7. After incubation, plates were read for fluorescence intensity (Ex/Em = 380 nm/510 nm) on an EnVision detector (PerkinElmer, Shelton, Connecticut).
# 8. Once the detection for fluorescence was completed, plates were dispensed with 3 uL of CellTiter-Glo (Promega, Madison, WI). […]
# 11. Plates were then read for luminescence intensity on a ViewLux detector. […]
row,SMILES,outcome
1,COc1ccc2cc3[n+](cc2c1OC)CCc1cc2c(cc1-3)OCO2,inactive
2,O=C(O)c1cccnc1,inactive
3,NNC(=O)c1ccncc1,inactive

# Test system: not listed separately
# Assay: HepG2 viability counterscreen (readout 1: protease activity) against the NCATS DSHEA and TCM libraries (AID 1794841);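 also: cells exposed to compounds for about 24 h before the protease read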
# Settings: qHTS concentration series; series mostly up to 27.3 µM
# How it was run: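 1,000 HepG2 cells/well, 4 h attach; compounds ~24 h, 37C/5% CO2. Readout 1: GF-AFC 25 uM final, 30 min, fluorescence 380/510 nm. Readout 2: CellTiter-Glo, 30 min RT, luminescence.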
row,SMILES,outcome
1,COc1ccc2cc3[n+](cc2c1OC)CCc1cc2c(cc1-3)OCO2,inactive
2,O=C(O)c1cccnc1,inactive
3,NNC(=O)c1ccncc1,inactive

# Molecular target: Glutathione peroxidase 1 (Homo sapiens) (UniProt P07203)
# Assay: Primary qHTS Assay for Inhibitors of Recombinant Selenoprotein Glutathione Peroxidase 1 (GPX1) (AID 1845191); also: nearly all actives have a fitted effect of over 65% in size; also: potency is read from the fitted curve at half-maximal effect
# Settings: recombinant GPX1, GR-coupled NADPH fluorescence, 15 min; series mostly up to 48.8 µM
# How it was run: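 10 nM GPX1 + cpd, 30 min RT; start w/ 1 mM GSH, 0.5 mM cumene hydroperoxide, 0.5 mM NADPH, 100 nM GR, 0.01% BSA; buffer 50 mM Tris-HCl pH 7.5, 2 mM EDTA, 150 mM NaCl; Fl 340/450, 0 & 15 min.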
# Glutathione peroxidase 1 (Homo sapiens), sequence (P07203 whole entry, looked up): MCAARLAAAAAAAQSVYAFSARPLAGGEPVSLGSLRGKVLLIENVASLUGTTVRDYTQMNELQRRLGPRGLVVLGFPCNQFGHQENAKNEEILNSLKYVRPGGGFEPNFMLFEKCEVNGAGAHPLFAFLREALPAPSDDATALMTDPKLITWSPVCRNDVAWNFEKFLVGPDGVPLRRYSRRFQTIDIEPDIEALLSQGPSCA
row,SMILES,Potency
1,COc1cnc(NS(=O)(=O)c2ccc(N)cc2)nc1,inactive
2,CCCOc1ccc(C(=O)OCCN(CC)CC)cc1N,inactive
3,NS(=O)(=O)c1cc2c(cc1Cl)NC(C(Cl)Cl)NS2(=O)=O (stereo not drawn),inactive
4,OC(Cn1cncn1)(Cn1cncn1)c1ccc(F)cc1F,inactive
5,O=C(NCC1CN(c2ccc(N3CCOCC3=O)cc2)C(=O)O1)c1ccc(Cl)s1 (stereo not drawn),inactive
6,COc1ccc(C(=O)CC(=O)c2ccc(C(C)(C)C)cc2)cc1,inactive
7,CCOC(=O)c1ccc(C#Cc2ccc3c(c2)C(C)(C)CCS3)nc1,inactive
8,O=C(O)CCn1c2c(c3ccccc31)C[C@H](NS(=O)(=O)c1ccc(F)cc1)CC2,inactive
9,Cc1c(-c2ccc(O)cc2)n(Cc2ccc(OCCN3CCCCCC3)cc2)c2ccc(O)cc12,inactive
10,O=P(O)(O)C(O)(Cc1cccnc1)P(=O)(O)O,inactive
11,CC1(C)[C@H](C(=O)O)N2C(=O)C[C@H]2S1(=O)=O,inactive
12,CNS(=O)(=O)CCc1ccc2[nH]cc(C3CCN(C)CC3)c2c1,inactive
13,CS(=O)(=O)c1ccc([C@@H](O)[C@@H](CO)NC(=O)C(Cl)Cl)cc1,inactive
14,CNC(=O)c1cc(Oc2ccc(NC(=O)Nc3ccc(Cl)c(C(F)(F)F)c3)cc2)ccn1,inactive
15,COc1cc2ncnc(Nc3cccc(Cl)c3)c2cc1OC,inactive
16,NC1(c2ccc(-c3nc4ccn5c(=O)[nH]nc5c4cc3-c3ccccc3)cc2)CCC1,inactive
17,NNC(=O)c1ccncc1,inactive
18,CC[C@H](C)C(=O)O[C@H]1C[C@@H](C)C=C2C=C[C@H](C)[C@H](CC[C@@H]3C[C@@H](O)CC(=O)O3)[C@H]21,inactive

row,SMILES,Potency
1,Clc1ccccc1CN1CCc2sccc2C1,inactive
2,CCCCCCNC(=O)n1cc(F)c(=O)[nH]c1=O,inactive
3,Cc1nnc(C(=O)NC(C)(C)c2nc(C(=O)NCc3ccc(F)cc3)c(O)c(=O)n2C)o1,inactive
4,CC1=NN(c2ccccc2)C(=O)C1,inactive
5,CCC(=O)O[C@]1(C(=O)CCl)[C@@H](C)C[C@H]2[C@@H]3CCC4=CC(=O)C=C[C@]4(C)[C@@]3(F)[C@@H](O)C[C@@]21C,inactive
6,CNNCc1ccc(C(=O)NC(C)C)cc1,inactive
7,Nc1nc(F)nc2c1ncn2[C@@H]1O[C@H](CO)[C@@H](O)[C@@H]1O,inactive
8,CC(C(=O)O)c1ccc2c(c1)CC(=O)c1ccccc1S2 (stereo not drawn),inactive and 16.1 µM (active)
9,CCCCOc1ccc(CC(=O)NO)cc1,inactive
10,O=S(=O)(c1cccc2cnccc12)N1CCCNCC1,inactive
11,COc1cc2c(Nc3ccc(Br)cc3F)ncnc2cc1OCC1CCN(C)CC1,inactive
12,CC1=C(C(=O)O)N2C(=O)[C@@H](NC(=O)C(N)c3ccccc3)[C@H]2SC1 (stereo partly drawn),inactive
13,CCC(C)(C)c1ccc(CC(C)CN2C[C@@H](C)O[C@@H](C)C2)cc1 (stereo partly drawn),inactive
14,CC(C)(C#N)c1cc(Cn2cncn2)cc(C(C)(C)C#N)c1,inactive
15,O=NN(CCCl)C(=O)NC1CCCCC1,inactive
16,Nc1ccc(S(=O)(=O)Nc2ccccn2)cc1,inactive
17,Cc1onc(-c2ccccc2Cl)c1C(=O)N[C@@H]1C(=O)N2[C@@H]1SC(C)(C)[C@@H]2C(=O)O,inactive

# Molecular target: Phospholipid hydroperoxide glutathione peroxidase GPX4 (Homo sapiens) (UniProt P36969)
# Assay: Primary qHTS Assay for Inhibitors of Recombinant Selenoprotein Glutathione Peroxidase 4 (GPX4) (AID 1845192); also: nearly all actives have a fitted effect of over 65% in size
# Settings: recombinant GPX4, GR-coupled NADPH fluorescence, 15 min; series mostly up to 50 µM
# How it was run: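 NADPH consumption, followed by fluorescence at 340/450 nm between 0 and 15 min, reports GPX4 activity via coupled glutathione reductase (100 nM). Enzyme 200 nM was pre-exposed to compound 30 min; 0.5 mM cumene hydroperoxide and 1 mM GSH served as substrates.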
# Phospholipid hydroperoxide glutathione peroxidase GPX4 (Homo sapiens), sequence (P36969 whole entry, looked up): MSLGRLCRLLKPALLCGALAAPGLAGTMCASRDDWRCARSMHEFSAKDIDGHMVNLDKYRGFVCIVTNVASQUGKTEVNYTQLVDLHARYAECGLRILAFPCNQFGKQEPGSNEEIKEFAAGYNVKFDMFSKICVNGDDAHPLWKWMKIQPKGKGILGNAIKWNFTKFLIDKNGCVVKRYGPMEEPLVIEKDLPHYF
row,SMILES,Potency
1,COc1cnc(NS(=O)(=O)c2ccc(N)cc2)nc1,inactive
2,CCCOc1ccc(C(=O)OCCN(CC)CC)cc1N,inactive
3,NS(=O)(=O)c1cc2c(cc1Cl)NC(C(Cl)Cl)NS2(=O)=O (stereo not drawn),inactive
4,OC(Cn1cncn1)(Cn1cncn1)c1ccc(F)cc1F,inactive
5,O=C(NCC1CN(c2ccc(N3CCOCC3=O)cc2)C(=O)O1)c1ccc(Cl)s1 (stereo not drawn),inactive
6,COc1ccc(C(=O)CC(=O)c2ccc(C(C)(C)C)cc2)cc1,inactive
7,CCOC(=O)c1ccc(C#Cc2ccc3c(c2)C(C)(C)CCS3)nc1,inactive
8,O=C(O)CCn1c2c(c3ccccc31)C[C@H](NS(=O)(=O)c1ccc(F)cc1)CC2,inactive
9,Cc1c(-c2ccc(O)cc2)n(Cc2ccc(OCCN3CCCCCC3)cc2)c2ccc(O)cc12,inactive
10,O=P(O)(O)C(O)(Cc1cccnc1)P(=O)(O)O,inactive
11,CC1(C)[C@H](C(=O)O)N2C(=O)C[C@H]2S1(=O)=O,inactive
12,CNS(=O)(=O)CCc1ccc2[nH]cc(C3CCN(C)CC3)c2c1,inactive
13,CS(=O)(=O)c1ccc([C@@H](O)[C@@H](CO)NC(=O)C(Cl)Cl)cc1,inactive
14,COc1ccc2cc3[n+](cc2c1OC)CCc1cc2c(cc1-3)OCO2,inactive
15,CNC(=O)c1cc(Oc2ccc(NC(=O)Nc3ccc(Cl)c(C(F)(F)F)c3)cc2)ccn1,inactive
16,COc1cc2ncnc(Nc3cccc(Cl)c3)c2cc1OC,inactive
17,O=C(O)c1cccnc1,inactive
18,NC1(c2ccc(-c3nc4ccn5c(=O)[nH]nc5c4cc3-c3ccccc3)cc2)CCC1,inactive
19,NNC(=O)c1ccncc1,inactive

row,SMILES,Potency
1,CC[C@H](C)C(=O)O[C@H]1C[C@@H](C)C=C2C=C[C@H](C)[C@H](CC[C@@H]3C[C@@H](O)CC(=O)O3)[C@H]21,inactive
2,Clc1ccccc1CN1CCc2sccc2C1,inactive
3,CCCCCCNC(=O)n1cc(F)c(=O)[nH]c1=O,inactive
4,Cc1nnc(C(=O)NC(C)(C)c2nc(C(=O)NCc3ccc(F)cc3)c(O)c(=O)n2C)o1,inactive
5,CC1=NN(c2ccccc2)C(=O)C1,inactive
6,CCC(=O)O[C@]1(C(=O)CCl)[C@@H](C)C[C@H]2[C@@H]3CCC4=CC(=O)C=C[C@]4(C)[C@@]3(F)[C@@H](O)C[C@@]21C,inactive
7,CNNCc1ccc(C(=O)NC(C)C)cc1,inactive
8,Nc1nc(F)nc2c1ncn2[C@@H]1O[C@H](CO)[C@@H](O)[C@@H]1O,inactive
9,CC(C(=O)O)c1ccc2c(c1)CC(=O)c1ccccc1S2 (stereo not drawn),inactive
10,CCCCOc1ccc(CC(=O)NO)cc1,inactive
11,O=S(=O)(c1cccc2cnccc12)N1CCCNCC1,inactive
12,COc1cc2c(Nc3ccc(Br)cc3F)ncnc2cc1OCC1CCN(C)CC1,inactive
13,CC1=C(C(=O)O)N2C(=O)[C@@H](NC(=O)C(N)c3ccccc3)[C@H]2SC1 (stereo partly drawn),inactive
14,CCC(C)(C)c1ccc(CC(C)CN2C[C@@H](C)O[C@@H](C)C2)cc1 (stereo partly drawn),inactive
15,CC(C)(C#N)c1cc(Cn2cncn2)cc(C(C)(C)C#N)c1,inactive
16,O=NN(CCCl)C(=O)NC1CCCCC1,inactive
17,Nc1ccc(S(=O)(=O)Nc2ccccn2)cc1,inactive
18,Cc1onc(-c2ccccc2Cl)c1C(=O)N[C@@H]1C(=O)N2[C@@H]1SC(C)(C)[C@@H]2C(=O)O,inactive
